For 10 compounds, Potency results are on record in PubChem BioAssay (NCATS).

Records with an inconclusive call do not appear. Entries that show only a call come without a potency. The source made the active and inactive calls. Calls follow the shape of the dose curve; as a rule, active = well fitted cell-killing curve with a large enough effect; inconclusive = small, poorly fitted or top-dose-only effect, or effect the other way; inactive = flat fitted curve, though single readings scatter.
Potency is read from the fitted curve at half-maximal effect.

This assay is described as follows: Cell Viability - LYMP2-003 (AID 965).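 Also: cells exposed to compounds for 24 h before reading; nearly all actives have a fitted effect of over 50% in size.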 The following applies: LYMP2-003 lymphoblastoid cell viability; series mostly up to 92.2 µM. The source says: NIH Chemical Genomics Center [NCGC]
NIH Molecular Libraries Screening Centers Network [MLSCN]
National Institutes of Environmental Health Sciences [NIEHS]
National Toxicology Program [NTP]
We have developed a 1536-well cell-based assay for quantitative high throughput screening (qHTS) against a number of cell lines to determine in vitro cytotoxicity of small molecules. This particular assay uses a human lymphoblastoid cell line (LYMP2-003) purchased from Coriell Institute for Medical Research.
NCGC Assay Protocol Summary:
The CellTiter-Glo luminescent cell viability assay (Promega) is a homogeneous method to measure the number of viable cells in culture. The end point readout of this assay is based on quantitation of intracellular ATP, an indicator of metabolic activity, using the luciferase reaction. Luciferase catalyzes the oxidation of beetle Luciferin to oxyluciferin and light in the presence of ATP. The luminescent signal is proportional to amount of ATP present.
Using the CellTiter-Glo luminescent cell viability assay, the amount of cellular ATP was measured in the lymphoblastoid cell line with complete culture medium following compound treatment for 24 hours. The assay was performed in opaque white Kalypsys 1536-well plates. In the screen, tetraoctylammonium bromide was used as positive control. Library compounds were measured for their ability to cause acute toxicity in the cell line, as reflected by a decrease in intracellular ATP levels, in a concentration-dependent manner. […] AC50 values were determined from concentration-response data modeled with the standard Hill equation.
qHTS protocol for CellTiter Glo lymphoblastoid cellular assay
[Step] [Parameter] [Value] [Description]
1. Reagent; 5 uL; 2500 lymphoblastoid cells/well
2. Time; 5 hr; 37 C incubation
4. Controls; 23 nL; Tetraoctylammonium bromide 6.4pM to 92 uM
5. Time; 24 hr; 37 C incubation
6. Reagent; 5 uL; CellTiter Glo reagent
7. Time; 30 min; Room Temperature
8. Detection; Luminescence; Viewlux plate reader
Keywords: cell viability, cytotoxicity, lymphoblastoid cell line, luminescence, NTPHTS, NTPHTS_NCGC, NIEHS, DSSTox, MLSMR, MLSCN, NIH Roadmap, qHTS, NCGC
For `NC(=O)N1c2ccccc2C=Cc2ccccc21`, the Potency result was “inactive”.
To `O=c1[nH]c(=O)n([C@H]2C[C@H](O)[C@@H](CO)O2)cc1Br` belongs “inactive”; to `CCCCOCCOCCOCc1cc2c(cc1CCC)OCO2`, “inactive”.
As for `Nc1nc(N)c2nc(-c3ccccc3)c(N)nc2n1`, the entry is “inactive”; as for `Nc1ncn([C@@H]2O[C@H](CO)[C@@H](O)[C@H]2O)c(=O)n1`, 10 µM (active); as for `CCCCNC(=O)NS(=O)(=O)c1ccc(C)cc1`, “inactive”.
To `COc1ccc(CN(CCN(C)C)c2ccccn2)cc1` belongs “inactive”.
Take `COc1cc(Cc2cnc(N)nc2N)cc(OC)c1OC`: the Potency result is “inactive”.
As to `NC(=Nc1ccccc1)Nc1ccccc1`, the Potency result was “inactive”.
As for `CN=C(NC#N)NCCSCc1nc[nH]c1C`, the entry is “inactive”.
